# Experimental data published in the supplement of paper PMC8728848.
# The entries come from a sample that favours the strongest signals as a whole.
# Columns and labels:
# Assay in all cases: glycan array binding signal (z-score within array); higher = stronger binding
# Neu5Gc(a2-3)Gal(b1-4)Glc = conditions: glycan notation: IUPAC condensed, linker removed
# Procedure, shortened: (§1)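 Negative Z-scores can be read as non-binding. The Z-score is calculated within each array and then averaged across arrays of one protein sequence at different concentrations or buffers and across linkers. Arrays, 3228 in all, were curated from the Consortium for Functional Glycomics database and kept only where the protein sequence was available.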
# [1] = tested on: Neu5Gc(a2-8)Neu5Gc(a2-3)Gal(b1-4)GlcNAc; conditions: glycan notation: IUPAC condensed, linker removed; mutation: R125K
# Procedure, shortened: as §1
# [2] = tested on: Neu5Gc(a2-3)Gal(b1-4)[Fuc(a1-3)]GlcNAc; conditions: glycan notation: IUPAC condensed, linker removed
# Procedure, shortened: as §1
# Neu5Gc(a2-6)GalNAc = conditions: glycan notation: IUPAC condensed, linker removed
# Procedure, shortened: as §1
# [3] = tested on: Neu5Gc(b2-6)Gal(b1-4)GlcNAc; conditions: glycan notation: IUPAC condensed, linker removed
# Procedure, shortened: as §1
# Sequence of PILRb (Mus musculus), Q2YSF2 (Q2YSF2 entry or part of it): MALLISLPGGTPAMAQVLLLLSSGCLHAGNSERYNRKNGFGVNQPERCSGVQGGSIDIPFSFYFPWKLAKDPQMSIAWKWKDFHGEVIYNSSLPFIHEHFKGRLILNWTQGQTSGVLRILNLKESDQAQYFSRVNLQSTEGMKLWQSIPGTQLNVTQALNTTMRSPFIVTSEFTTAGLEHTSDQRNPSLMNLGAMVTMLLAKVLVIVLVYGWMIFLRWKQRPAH
# Sequence of 6RG (Lolium perenne) (chain, as listed by the source): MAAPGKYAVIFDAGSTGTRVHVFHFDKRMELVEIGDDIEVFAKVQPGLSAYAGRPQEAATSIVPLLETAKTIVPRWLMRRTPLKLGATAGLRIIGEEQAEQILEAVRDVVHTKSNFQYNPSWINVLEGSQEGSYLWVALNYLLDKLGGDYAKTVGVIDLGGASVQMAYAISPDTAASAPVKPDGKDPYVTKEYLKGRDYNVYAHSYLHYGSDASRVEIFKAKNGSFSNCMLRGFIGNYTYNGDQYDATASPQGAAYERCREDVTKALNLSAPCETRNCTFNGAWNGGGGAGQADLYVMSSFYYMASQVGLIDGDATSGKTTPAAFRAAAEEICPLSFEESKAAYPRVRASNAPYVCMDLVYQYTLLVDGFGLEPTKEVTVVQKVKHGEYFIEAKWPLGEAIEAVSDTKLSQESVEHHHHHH
# Sequence of SRLC (Mus musculus), Q8VIF6 (Q8VIF6 other isoform, or with tags, fused parts or gaps): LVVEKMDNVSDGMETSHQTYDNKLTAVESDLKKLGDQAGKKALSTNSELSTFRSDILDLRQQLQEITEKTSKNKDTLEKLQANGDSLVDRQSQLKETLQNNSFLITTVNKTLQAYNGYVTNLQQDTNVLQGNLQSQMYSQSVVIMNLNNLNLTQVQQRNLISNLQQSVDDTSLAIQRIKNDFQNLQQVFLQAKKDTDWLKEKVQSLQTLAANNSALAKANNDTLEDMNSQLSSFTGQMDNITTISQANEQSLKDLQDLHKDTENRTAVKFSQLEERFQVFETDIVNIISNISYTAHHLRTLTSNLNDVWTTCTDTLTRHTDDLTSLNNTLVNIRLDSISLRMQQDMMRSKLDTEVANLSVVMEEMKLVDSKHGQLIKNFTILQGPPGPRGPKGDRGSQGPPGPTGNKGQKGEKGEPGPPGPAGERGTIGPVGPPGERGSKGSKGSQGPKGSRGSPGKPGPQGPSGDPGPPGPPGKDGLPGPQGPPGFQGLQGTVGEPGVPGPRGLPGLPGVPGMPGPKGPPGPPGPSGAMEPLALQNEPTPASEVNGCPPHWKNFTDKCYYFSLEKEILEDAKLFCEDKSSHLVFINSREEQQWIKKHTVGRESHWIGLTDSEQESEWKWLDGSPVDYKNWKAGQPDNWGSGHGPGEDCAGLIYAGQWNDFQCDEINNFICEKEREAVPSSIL
# Sequence of C3b (Homo sapiens), P01024 (P01024 23-667): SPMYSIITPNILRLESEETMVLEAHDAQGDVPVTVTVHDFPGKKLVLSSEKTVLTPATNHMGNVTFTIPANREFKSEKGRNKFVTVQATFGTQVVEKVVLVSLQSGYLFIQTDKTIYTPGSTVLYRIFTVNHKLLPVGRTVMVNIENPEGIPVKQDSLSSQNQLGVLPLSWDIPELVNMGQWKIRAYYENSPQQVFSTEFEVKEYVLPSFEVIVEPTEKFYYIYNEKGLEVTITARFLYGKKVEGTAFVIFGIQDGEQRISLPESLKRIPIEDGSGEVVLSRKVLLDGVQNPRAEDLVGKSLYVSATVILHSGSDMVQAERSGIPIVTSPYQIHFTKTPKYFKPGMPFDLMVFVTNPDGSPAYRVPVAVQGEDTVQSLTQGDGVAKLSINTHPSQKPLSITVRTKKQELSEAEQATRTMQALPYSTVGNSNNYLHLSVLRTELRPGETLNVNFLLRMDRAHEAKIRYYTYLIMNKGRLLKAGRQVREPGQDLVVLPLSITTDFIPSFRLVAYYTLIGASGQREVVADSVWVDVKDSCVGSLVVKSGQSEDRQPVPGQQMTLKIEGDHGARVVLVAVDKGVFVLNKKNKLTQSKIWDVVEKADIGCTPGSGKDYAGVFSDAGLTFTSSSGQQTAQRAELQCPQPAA
# Sequence of Aggrecan (Rattus norvegicus), NP_071526 (chain, as listed by the source): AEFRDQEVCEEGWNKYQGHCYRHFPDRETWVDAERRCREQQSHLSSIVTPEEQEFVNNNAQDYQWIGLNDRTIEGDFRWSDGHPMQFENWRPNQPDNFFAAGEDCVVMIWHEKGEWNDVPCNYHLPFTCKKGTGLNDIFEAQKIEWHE
substance,measurement,setting,value
"Siglec-8 (Homo sapiens), Q9NYZ4",glycan array binding signal (z-score),Neu5Gc(a2-3)Gal(b1-4)Glc,-0.088
same,glycan array binding signal (z-score),[1],-0.526
"SRLC (Mus musculus), Q8VIF6",glycan array binding signal (z-score),Neu5Gc(a2-3)Gal(b1-4)Glc,-0.188
"Aggrecan (Rattus norvegicus), NP_071526",glycan array binding signal (z-score),[2],-0.152
"C3b (Homo sapiens), P01024",glycan array binding signal (z-score),Neu5Gc(a2-6)GalNAc,-0.982
6RG (Lolium perenne),glycan array binding signal (z-score),Neu5Gc(a2-6)GalNAc,-0.128
"PILRb (Mus musculus), Q2YSF2",glycan array binding signal (z-score),[3],-0.093
